Reference: PubChem BioAssay (EPA / NIEHS)
Where “and” joins values, the source holds several entries; their conditions need not be identical. Equal values may be shown once. Results filed as inconclusive are left out. Some structures have more than one record in an assay (separate samples or runs), and their calls can disagree. Calls of active or inactive are those of the source. How the source made its calls, unless noted: active means hit-call score of the fitted dose curve at least 0.9, where 1 is the maximum; inactive means score below 0.9.

Assays:
[1] = read-out: Thyroid Hormone Responsive (THRSP), THRSP (gene 7069); assay: LTEA_HepaRG_THRSP: Life Technologies and Expression Analysis (LTEA) Assay for Thyroid Hormone Responsive (THRSP) using HepaRG (AID 2283536); conditions: mRNA level, 48 h; actives raise or lower the signal
Summary of the method: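 Differentiated human HepaRG cells were exposed in duplicate for 48 h in serum-free induction medium to eight concentrations (top 100 uM, half-log steps, 0.5% DMSO). Expression was quantified by TaqMan qRT-PCR, normalized to ACTB, GAPDH and POLR2A, with bidirectional fitting against DMSO.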

[2] = read-out: Cellular tumor antigen p53 (Homo sapiens) (UniProt P04637); assay: LTEA_HepaRG_TP53: Life Technologies and Expression Analysis (LTEA) Assay for Tumor Protein P53 (TP53) using HepaRG (AID 2283537); conditions: mRNA level, 48 h; actives raise or lower the signal
Summary of the method: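 Gain or loss of TP53 mRNA signal is scored relative to 0.5% DMSO after 48 h chemical treatment of HepaRG liver cells, tested in duplicate at eight half-log concentrations up to 100 uM.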

[3] = read-out: UDP glucuronosyltransferase (UGT1A1), UGT1A1 (gene 54658); assay: LTEA_HepaRG_UGT1A1: Life Technologies and Expression Analysis (LTEA) Assay for UDP glucuronosyltransferase (UGT1A1) using HepaRG (AID 2283538); conditions: mRNA level, 48 h; actives raise or lower the signal
Summary of the method: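 Human liver HepaRG cultures receive test chemical for 48 h, up to 100 uM in 0.5% DMSO, with phenobarbital induction controls. UGT1A1 mRNA is measured by qRT-PCR and normalized to ACTB, GAPDH and POLR2A.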

[4] = read-out: UDP glucuronosyltransferase (UGT1A6), UGT1A6 (gene 54578); assay: LTEA_HepaRG_UGT1A6: Life Technologies and Expression Analysis (LTEA) Assay for UDP glucuronosyltransferase (UGT1A6) using HepaRG (AID 2283539); conditions: mRNA level, 48 h; actives raise or lower the signal
Summary of the method: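 Differentiated HepaRG cells, ~100,000/well, were exposed for 48 h in serum-free induction medium with 0.5% DMSO to 8-point half-log series topping at 100 uM, in duplicate. mRNA measured by Fluidigm TaqMan qRT-PCR, normalized to ACTB, GAPDH and POLR2A.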

[5] = read-out: X-box binding protein 1 (XBP1), XBP1 (gene 7494); assay: LTEA_HepaRG_XBP1: Life Technologies and Expression Analysis (LTEA) Assay for X-box binding protein 1 (XBP1) using HepaRG (AID 2283540); conditions: mRNA level, 48 h; actives raise or lower the signal
Summary of the method: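 Differentiated human HepaRG cells in serum-free induction medium exposed 48 h in duplicate to eight half-log concentrations up to 100 uM in 0.5% DMSO. XBP1 mRNA measured by Fluidigm TaqMan qRT-PCR, normalized to ACTB, GAPDH, POLR2A; bidirectional fitting against DMSO.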

[6] = LTEA_HepaRG_LDH_cytotoxicity: Cytotoxicity Assessment in the Life Technologies and Expression Analysis (LTEA) Assay (AID 2283563; active means hit-call score of the fitted dose curve at least 0.9, where 1 is the maximum;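 on AC50: LDH activity released into spent culture medium as a marker of cell death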)
Summary of the method: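 Differentiated HepaRG cells in serum-free induction medium, exposed 48 h in duplicate to 8 half-log concentrations up to 100 uM in 0.5% DMSO. Cytotoxicity from LDH measured in spent medium, fit relative to DMSO.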

[7] = molecular target: Cellular tumor antigen p53 (Homo sapiens) (UniProt P04637); assay: TOX21_p53_BLA_p2_ratio: Tox21 HCT-116 p53 Agonism Beta-lactamase Assay, Ratio, Phase 2 (AID 2283592; active means hit-call score of the fitted dose curve at least 0.9, where 1 is the maximum)
Sequence of Cellular tumor antigen p53 (Homo sapiens) (P04637 whole entry, looked up): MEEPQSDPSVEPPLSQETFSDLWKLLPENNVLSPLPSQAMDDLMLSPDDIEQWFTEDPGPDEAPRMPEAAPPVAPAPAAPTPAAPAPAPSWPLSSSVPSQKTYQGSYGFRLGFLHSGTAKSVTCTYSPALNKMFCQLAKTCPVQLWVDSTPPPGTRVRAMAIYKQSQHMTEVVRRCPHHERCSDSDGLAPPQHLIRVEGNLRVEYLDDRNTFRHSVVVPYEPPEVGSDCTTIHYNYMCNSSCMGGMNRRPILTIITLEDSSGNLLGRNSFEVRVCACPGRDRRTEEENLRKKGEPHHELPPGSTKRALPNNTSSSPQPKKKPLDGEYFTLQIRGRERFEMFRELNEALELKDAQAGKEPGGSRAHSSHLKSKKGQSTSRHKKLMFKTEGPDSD
Summary of the method: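 HCT-116 cells with p53-responsive beta-lactamase reporter, 4000 cells/well, preincubated 5 h, then compound in DMSO (217-fold dilution) for 16 h at 37C. CCF4-AM substrate 2 h at room temperature; 460/530 nm emission ratio fitted upward versus DMSO.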

[8] = TOX21_p53_BLA_p3_viability: Viability Assessment in the Tox21 HCT-116 p53 Agonism Beta-lactamase Assay, Phase 3 (AID 2283593; active means hit-call score of the fitted dose curve at least 0.9, where 1 is the maximum;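 further: cells exposed to compound for 16 h before reading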)
Summary of the method: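 HCT-116 cells (4000/well) rested 5 h at 37C, then got DMSO compounds by pin tool (217-fold dilution) for 16 h at 37C, 5% CO2. After the bla read, CellTiter-Glo was added and luminescence read at 30 min, room temperature.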

[9] = ATG_XTT_Cytotoxicity: Cytotoxicity Assessment in the Attagene TRANS-FACTORIAL HepG2 Assay (AID 2283584; active means hit-call score of the fitted dose curve at least 0.9, where 1 is the maximum)
Summary of the method: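 HepG2 cells transiently transfected with GAL4-UAS multiple reporter units, dosed 24 h; cytotoxicity read by XTT as loss of signal versus DMSO baseline.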

Measured: AC50

Fc1ccc(Oc2ccnc3cc(Cl)cc(Cl)c23)cc1
active: [1] 76.2 µM | [3] 13.3 µM | [7] 79.3 µM
not listed: [9]
inactive: all other assays above

CCCCC(CC)COC(=O)c1ccccc1C(=O)OCC(CC)CCCC (stereo not given)
active: [3] 9.29 µM
inactive: all other assays above

CC1=C(C(=O)Nc2ccccc2)SCCO1
active: [1] 17 µM | [3] 50 µM
not listed: [9]
inactive: all other assays above

Cc1c(F)c(F)c(COC(=O)C2C(/C=C(\Cl)C(F)(F)F)C2(C)C)c(F)c1F (stereo not given)
not listed: [9]
inactive: all other assays above

CC(C)(C)c1ccc(CSc2cnn(C(C)(C)C)c(=O)c2Cl)cc1
active: [1] 9.85 µM | [4] 18.8 µM | [5] 2.71 µM | [6] 3.02 µM | [7] 0.0143 µM
inactive: [3] | [9]

CCCCNC(=O)OCC#CI
active: [1] 50 µM | [3] 24.9 µM | [5] 50 µM | [7] 67 µM
inactive: [4] | [6] | [9] | [7] | [8]

CNC(=O)ON=CC(C)(C)SC
not listed: [2]
inactive: all other assays above

COP(=S)(OC)Oc1nc(Cl)c(Cl)cc1Cl
not listed: [2]
inactive: all other assays above

CCOP(=S)(OCC)SCn1c(=O)oc2cc(Cl)ccc21
not listed: [2] | [8]
inactive: all other assays above

CCOC(=O)C(Cl)Cc1cc(-n2nc(C)n(C(F)F)c2=O)c(F)cc1Cl (stereo not given)
active: [3] 38.2 µM
not listed: [8] | [9]
inactive: all other assays above

COc1nc(NC(C)C)nc(NC(C)C)n1
active: [3] 11.4 µM
not listed: [2] | [8]
inactive: all other assays above

N#CC(CCc1ccc(Cl)cc1)(Cn1cncn1)c1ccccc1 (stereo not given)
inactive: [7] | [8]
active: [1] 90.7 µM | [2] 75.5 µM | [3] 74.9 µM | [4] 81.9 µM | [5] 80.3 µM | [6] 37.5 µM

CNC(=S)S
not listed: [2]
inactive: all other assays above

COC(=O)N(OC)c1ccccc1COc1ccn(-c2ccc(Cl)cc2)n1
active: [1] 7.22 µM | [3] 82.4 µM | [4] 73.3 µM | [6] 71.5 µM | [7] 1.09 µM
inactive: [5] | [9] | [8]

CCc1nn(C)c(C(=O)NCc2ccc(C(C)(C)C)cc2)c1Cl
inactive: [8]
active: [1] 1.06 µM | [2] 12.1 µM | [3] 27.8 µM | [4] 37.1 µM | [5] 13.6 µM | [6] 27.3 µM | [7] 0.0232 µM

Oc1ccccc1-c1ccccc1
not listed: [2]
inactive: all other assays above

CCNc1nc(Cl)nc(NC(C)C)n1
active: [3] 18.1 µM
not listed: [2] | [8]
inactive: all other assays above

COc1ccc(C(c2ccc(OC)cc2)C(Cl)(Cl)Cl)cc1
active: [1] 81.7 µM | [2] 66.7 µM | [3] 12 µM | [4] 79.2 µM | [6] 83.4 µM
inactive: [5] | [9] | [7] | [8]

C=CC1(C)OC(=O)N(c2cc(Cl)cc(Cl)c2)C1=O (stereo not given)
active: [3] 22.7 µM
not listed: [2] | [8]
inactive: all other assays above

CON(C)C(=O)Nc1ccc(Cl)c(Cl)c1
active: [1] 11.4 µM | [3] 32.5 µM
not listed: [2]
inactive: all other assays above

CCCC1COC(Cn2cncn2)(c2ccc(Cl)cc2Cl)O1 (stereo not given)
active: [1] 7.44 µM | [3] 35.8 µM | [4] 59.5 µM | [6] 32 µM
inactive: [5] | [9] | [7] | [8]

C#CCOS(=O)OC1CCCCC1Oc1ccc(C(C)(C)C)cc1 (stereo not given)
active: [3] 27.5 µM | [4] 26.4 µM | [6] 29.3 µM | [7] 2.65 µM and 1.54 µM
inactive: [1] | [5] | [9] | [8]

CCCN(CCC)c1c([N+](=O)[O-])cc(S(N)(=O)=O)cc1[N+](=O)[O-]
active: [3] 7.17 µM and 86.5 µM and 89.5 µM | [4] 79.1 µM and 78.9 µM | [5] 96.7 µM and 79.1 µM | [6] 76.5 µM and 78.3 µM and 77.5 µM
inactive: [1] | [4] | [5] | [9]

CO/C=C(/C(=O)OC)c1ccccc1Oc1cc(Oc2ccccc2C#N)ncn1
inactive: [1] | [5] | [9] | [7] | [8]
active: [1] 93.2 µM and 80.5 µM | [3] 88.7 µM and 87.6 µM and 83.3 µM | [4] 78.4 µM and 80.9 µM and 86.7 µM | [6] 74.8 µM and 77.6 µM and 80.7 µM
